Data on 24 compounds can be found in the supplement of paper PMC8285479.

The test system of this assay is NCI-H1944. The assay can be described thus: normalised cell viability (NPI; 0 = phenylarsine oxide control, 1 = DMSO control) (fraction of DMSO control); NCI-H1944 is a non-small cell lung cancer line; higher = more viable cells (less compound toxicity). The settings on record: 6 days.
The mark [1] stands for this setting: glucocorticoid arm: hydrocortisone 2.75 uM co-treatment, compound 1 µM.
The mark [2] stands for this setting: glucocorticoid arm: hydrocortisone 2.75 uM co-treatment, compound 5 µM.
Where [3] appears, read: glucocorticoid arm: hydrocortisone 2.75 uM pre-treated 2 days and continued, compound 1 µM.
Setting [4] is: glucocorticoid arm: hydrocortisone 2.75 uM pre-treated 2 days and continued, compound 5 µM.
[5] abbreviates: glucocorticoid arm: vehicle, compound 1 µM.
Setting [6] is: glucocorticoid arm: vehicle, compound 5 µM.

Structures can show the parent of a compound that is named as a salt. ± gives the standard deviation of the averaged measurements. The full ranking holds about 1,900 compounds; the median of “normalised cell viability (NPI; 0 = phenylarsine oxide control, 1 = DMSO control)” is about 1, and the lowest 2% start at about 0.039. Only a selection was taken, and the lowest values are over-represented in it overall.
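Also: CTB read-out in 384-well plates, triplicate wells, NPI normalised per plate against 1 µM phenylarsine oxide (0) and 0.1% DMSO (1) controls.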

Consider `CCS(=O)(=O)Nc1cccc(C(=C2CCCCC2)c2cnc[nH]2)c1`, for which the normalised cell viability under setting [1] amounted to 1.006 ± 0.0063; the normalised cell viability under setting [2] came to 1.04 ± 0.015; the normalised cell viability under setting [3] was 1.01 ± 0.011; the normalised cell viability under setting [4] is 1.04 ± 0.028; the normalised cell viability under setting [5] was found to be 0.985 ± 0.013; the normalised cell viability under setting [6] came to 0.9933 ± 0.0061.
On to `CN1CC[C@@]2(C)c3cc(O)ccc3N(C)C12` (single isomer, unassigned; (-)) [(-)-Eseroline fumarate], for which the normalised cell viability under setting [1] was 0.9967 ± 0.0058; the normalised cell viability under setting [2] is 0.972 ± 0.013; the normalised cell viability under setting [3] came out at 1.03 ± 0.045; the normalised cell viability under setting [4] amounted to 0.971 ± 0.011; the normalised cell viability under setting [5] came out at 0.9967 ± 0.0042; the normalised cell viability under setting [6] is 0.996 ± 0.012.
`CCn1cnc2c(Nc3cccc(Cl)c3)nc(N[C@@H]3CCCC[C@@H]3N)nc21`: the normalised cell viability turned out to be 0.783 ± 0.025 under setting [1]; 0.0569 ± 0.018 under setting [2]; 1.01 ± 0.011 under setting [3]; 0.182 ± 0.0028 under setting [4]; 0.321 ± 0.043 under setting [5]; 0.0192 ± 0.0037 under setting [6].
Regarding `C[C@H](N)CN1CCc2ccc(Br)cc21` [VER-3323 hemifumarate salt], the normalised cell viability is 1.001 ± 0.0085 under setting [1]; 1.01 ± 0.024 under setting [2]; 1 ± 0.011 under setting [3]; 1.05 ± 0.021 under setting [4]; 0.9897 ± 0.0015 under setting [5]; 1 ± 0.015 under setting [6].
With `C[C@H]1O[C@@H](C[N+](C)(C)C)CS1`, the normalised cell viability runs as follows: under setting [1], 1.013 ± 0.0058; under setting [2], 1.007 ± 0.0058; under setting [3], 1; under setting [4], 1 ± 0.024; under setting [5], 0.9857 ± 0.0046; under setting [6], 0.9857 ± 0.0038.
For the compound `CC12CCC3C(CCC4=C(O)C(=O)CCC43C)C1CCC2=O` (centres undefined) [4-Androsten-4-ol-3,17-dione], the normalised cell viability came out at 0.9977 ± 0.0021 under setting [1]; 0.9747 ± 0.0093 under setting [2]; 0.999 ± 0.001 under setting [3]; 1 ± 0.011 under setting [4]; 0.995 ± 0.015 under setting [5]; 1.003 ± 0.0061 under setting [6].
For the compound `Cc1c(N)nc([C@H](CC(N)=O)NC[C@H](N)C(N)=O)nc1C(=O)N[C@H](C(=O)N[C@H](C)[C@@H](O)[C@H](C)C(=O)N[C@H](C(=O)NCCc1nc(-c2nc(C(=O)NCCC[S+](C)C)cs2)cs1)[C@@H](C)O)[C@@H](OC1OC(CO)C(O)C(O)C1OC1OC(CO)C(O)C(OC(N)=O)C1O)c1cnc[nH]1` (some centres undefined) [Bleomycin sulfate], the normalised cell viability by setting is: under setting [1], 0.669 ± 0.048; under setting [2], 0.196 ± 0.017; under setting [3], 0.9903 ± 0.0051; under setting [4], 0.637 ± 0.034; under setting [5], 0.142 ± 0.024; under setting [6], 0.0339 ± 0.0093.
Consider `CCC1(c2ccc(N)cc2)CCC(=O)NC1=O` (racemic) [(±)-p-Aminoglutethimide], for which the normalised cell viability under setting [1] was 0.997 ± 0.0052; the normalised cell viability under setting [2] stood at 1.01; the normalised cell viability under setting [3] was determined as 0.866 ± 0.23; the normalised cell viability under setting [4] was found to be 1 ± 0.027; the normalised cell viability under setting [5] was 1.006 ± 0.0063; the normalised cell viability under setting [6] was found to be 1.
As to `CN[C@@H]1C[C@@H](c2ccc(Cl)c(Cl)c2)c2ccccc21` [Indatraline hydrochloride], the normalised cell viability came out at 1 ± 0.0095 under setting [1]; 0.931 ± 0.02 under setting [2]; 1.02 ± 0.021 under setting [3]; 1.04 ± 0.084 under setting [4]; 1.01 under setting [5]; 1.03 ± 0.05 under setting [6].
Turning to `C[Se]C[C@H](N)C(=O)O` [Se-(methyl)selenocysteine hydrochloride], the normalised cell viability under setting [1] was 1.006 ± 0.0069; the normalised cell viability under setting [2] turned out to be 1.02 ± 0.015; the normalised cell viability under setting [3] was 1; the normalised cell viability under setting [4] worked out at 0.859 ± 0.28; the normalised cell viability under setting [5] turned out to be 1.006 ± 0.0069; the normalised cell viability under setting [6] was 1.01 ± 0.016.
For `C=C(C)[C@H]1Cc2c(ccc3c2O[C@@H]2COc4cc(OC)c(OC)cc4[C@@H]2C3=O)O1` [Rotenone], the normalised cell viability worked out at 0.627 ± 0.064 under setting [1]; 0.39 ± 0.013 under setting [2]; 0.969 ± 0.016 under setting [3]; 0.685 ± 0.094 under setting [4]; 0.22 ± 0.011 under setting [5]; 0.115 ± 0.019 under setting [6].
For `C=CCc1ccccc1OCC(O)CNC1(C)CCC(C(C)(C)NC(=O)CBr)CC1` (centres undefined) [Bromoacetyl alprenolol menthane], the normalised cell viability is 0.9893 ± 0.0093 under setting [1]; -0.000605 ± 0.0006 under setting [2]; 0.994 ± 0.016 under setting [3]; 0.0027 ± 0.0058 under setting [4]; 0.978 ± 0.004 under setting [5]; -0.000518 ± 0.00015 under setting [6].
Consider `C1CN1c1nc(N2CC2)nc(N2CC2)n1` [Triethylenemelamine], for which the normalised cell viability by setting is: under setting [1], 1.023 ± 0.0058; under setting [2], 0.775 ± 0.022; under setting [3], 1.017 ± 0.0058; under setting [4], 0.989 ± 0.015; under setting [5], 0.993 ± 0.0082; under setting [6], 0.273 ± 0.028.
On to `C=CCN(C1=NCCN1)c1c(Cl)cccc1Cl` [Alinidine], for which the normalised cell viability is, setting by setting: under setting [1], 0.999 ± 0.012; under setting [2], 0.992 ± 0.016; under setting [3], 1.02 ± 0.049; under setting [4], 1 ± 0.021; under setting [5], 0.9973 ± 0.0031; under setting [6], 0.9913 ± 0.0035.
As to `O=C1C=CC(=O)C=C1` [p-Benzoquinone], the normalised cell viability under setting [1] was found to be 1.007 ± 0.0058; the normalised cell viability under setting [2] was determined as 1.01 ± 0.012; the normalised cell viability under setting [3] worked out at 1.006 ± 0.0075; the normalised cell viability under setting [4] was 0.999 ± 0.03; the normalised cell viability under setting [5] was found to be 1.01 ± 0.012; the normalised cell viability under setting [6] came out at 0.999 ± 0.011.
Regarding `Cc1nc(-c2ccc(-c3ccc(C(=O)N4CCc5cc6c(cc54)C4(CCN(C)CC4)CO6)cc3)c(C)c2)no1`, the normalised cell viability is, setting by setting: under setting [1], 0.994 ± 0.0066; under setting [2], 0.356 ± 0.53; under setting [3], 1.02 ± 0.02; under setting [4], 1.1 ± 0.021; under setting [5], 0.994 ± 0.014; under setting [6], 0.00588 ± 0.0059.
Regarding `CC1C2Cc3ccc(O)cc3C1(C)CCN2CC1CC1` (single isomer, unassigned; (+)) [(+)-Cyclazocine], the normalised cell viability worked out at 1.001 ± 0.0085 under setting [1]; 1.003 ± 0.0058 under setting [2]; 1 ± 0.01 under setting [3]; 0.978 ± 0.013 under setting [4]; 1.01 under setting [5]; 0.9993 ± 0.0095 under setting [6].
Regarding `CCCN(CCC)C1CCc2cccc(O)c2C1` (racemic) [(±)-8-Hydroxy-DPAT hydrobromide], the normalised cell viability under setting [1] was determined as 1.02 ± 0.017; the normalised cell viability under setting [2] worked out at 1.01 ± 0.01; the normalised cell viability under setting [3] was found to be 1.01 ± 0.01; the normalised cell viability under setting [4] was determined as 1.004 ± 0.0098; the normalised cell viability under setting [5] was found to be 0.9967 ± 0.0058; the normalised cell viability under setting [6] was found to be 0.9947 ± 0.0067.
On to `C=CCN1CC[C@]23c4c5ccc(O)c4O[C@H]2/C(=N/N=C2\CC[C@@]4(O)[C@H]6Cc7ccc(O)c8c7[C@@]4(CCN6CC=C)[C@H]2O8)CC[C@@]3(O)[C@H]1C5` [Naloxonazine dihydrochloride], for which the normalised cell viability is, setting by setting: under setting [1], 0.9893 ± 0.008; under setting [2], 1.03 ± 0.02; under setting [3], 1 ± 0.01; under setting [4], 1.03 ± 0.064; under setting [5], 0.9877 ± 0.0015; under setting [6], 1.01 ± 0.01.
Turning to `CC[C@H]1CN2CCc3cc(OC)c(OC)cc3[C@@H]2C[C@@H]1C[C@H]1NCCc2cc(OC)c(OC)cc21` [Emetine dihydrochloride hydrate], the normalised cell viability under setting [1] was 0.0625 ± 0.016; the normalised cell viability under setting [2] came out at 0.0175 ± 0.00036; the normalised cell viability under setting [3] came out at 0.342 ± 0.016; the normalised cell viability under setting [4] is 0.165 ± 0.0093; the normalised cell viability under setting [5] was found to be 0.0125 ± 0.001; the normalised cell viability under setting [6] is 0.0108 ± 0.0029.
Consider `CCCN(CCC)[C@@H]1CCc2c(F)ccc(O)c2C1` [R(+)-UH-301 hydrochloride], for which the normalised cell viability was determined as 1.013 ± 0.0058 under setting [1]; 1.017 ± 0.0058 under setting [2]; 1.03 ± 0.021 under setting [3]; 1.017 ± 0.0058 under setting [4]; 1.02 under setting [5]; 1.017 ± 0.0058 under setting [6].
Take `OC[C@H]1O[C@@H](n2cnc3cc(Cl)c(Cl)cc32)[C@H](O)[C@@H]1O` [5,6-Dichlorobenzimidazole riboside]: the normalised cell viability is, setting by setting: under setting [1], 1.007 ± 0.0058; under setting [2], 0.998 ± 0.013; under setting [3], 1.007 ± 0.0058; under setting [4], 1.03 ± 0.01; under setting [5], 0.988 ± 0.008; under setting [6], 0.991 ± 0.0053.
`NC1CCc2cc(O)c(O)cc2C1` (centres undefined) [6,7-ADTN hydrobromide]: the normalised cell viability amounted to 1.001 ± 0.009 under setting [1]; 1.01 ± 0.011 under setting [2]; 0.992 ± 0.022 under setting [3]; 1.002 ± 0.0068 under setting [4]; 0.98433 ± 0.00058 under setting [5]; 0.9887 ± 0.0059 under setting [6].
Turning to `O=C[C@H](Cl)[C@@H](O)[C@H](O)[C@H](O)CO` [2-Chloro-2-deoxy-D-glucose], the normalised cell viability by setting is: under setting [1], 1 ± 0.013; under setting [2], 0.9953 ± 0.0015; under setting [3], 1.01 ± 0.012; under setting [4], 0.994 ± 0.01; under setting [5], 0.9807 ± 0.0011; under setting [6], 0.9817 ± 0.0067.
